A selection: hits, their analogues and other compounds. The true share with any hit is near 2.1%.
ROMK primary: human ROMK K+ channel modulation, primary screen; P48048; Tet-inducible ROMK, thallium flux fluorescence; actives lie on both sides; B-score at 10 µM; hit rate 2% among 130,000; AID 1918;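 active means signal ratio slope over the read window, or its plate-corrected B-score, at least 3 SD from the plate mean, either direction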;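 further: B-score of the F/F0 ratio slope over 7 to 12 s after thallium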
Target sequence (P48048 whole entry, looked up): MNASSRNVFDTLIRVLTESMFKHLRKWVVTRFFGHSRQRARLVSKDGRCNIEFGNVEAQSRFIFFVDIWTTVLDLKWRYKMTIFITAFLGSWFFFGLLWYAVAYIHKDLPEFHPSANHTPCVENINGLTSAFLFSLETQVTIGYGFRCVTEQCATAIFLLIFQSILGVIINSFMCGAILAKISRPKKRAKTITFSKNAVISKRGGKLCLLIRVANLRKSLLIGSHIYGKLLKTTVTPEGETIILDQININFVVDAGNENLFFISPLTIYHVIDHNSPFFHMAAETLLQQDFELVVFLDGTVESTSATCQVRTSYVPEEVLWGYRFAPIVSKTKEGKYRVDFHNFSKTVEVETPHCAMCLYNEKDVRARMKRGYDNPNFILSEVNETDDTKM
Arbovirus inh: antivirals against arbovirus infection. arbovirus infection cell-based antiviral screen. inhibition, % at 10 µM. hit rate 0.37% among 200,000. AID 1251; in the data active means inhibition above about 30%
HMGR II inh: E. faecalis class II HMG-CoA reductase inhibition; purified E. faecalis HMGR, NADPH absorbance 340 nm kinetic; inhibition, % at 10 µM; hit rate 0.41% among 190,000; AID 1066;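 active means inhibition above a set limit, the median over all tested compounds plus 3 SD, cut at about 9.5% in these data; inconclusive means no clear call, values can overlap the other calls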;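 further: enzyme runs in reverse so mevalonate oxidation gives rising NADPH absorbance; 0% = complete reaction with DMSO and 100% = background rate lacking mevalonate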
HSV replic up: increases HSV replication in cells. HSV replication augmentation in cells, fold increase. maximum fold increase. hit rate 0.005% among 220,000. AID 1956; in the data active means maximum fold increase above about 1.5; inconclusive means no clear call, values can overlap the other calls; tested in PC3 cells
m-calpain inh: inhibitors of pig calpain II; purified calpain II, fluorogenic peptide substrate, 30 min; inhibition, % at 16 µM; hit rate 0.37% among 220,000; AID 1236;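 active means inhibition above about 50%, limit read from the data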
ROMK hit retest: confirmation of human ROMK potassium channel modulators; shares compounds with ROMK primary; ROMK thallium flux, fluorescence ratio; hits give low values; normalized thallium flux (F/F0 slope) at 10 µM; hit rate 54% among 3,000;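 active means Flux at 10 µM at least 3 SD below or above vehicle control mean in one or both replicates; inconclusive means no clear call, values can overlap the other calls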
An asterisk follows results filed as active; i = inactive; u = inconclusive; x = no result given.

SMILES	ROMK primary	Arbovirus inh	HMGR II inh	HSV replic up	m-calpain inh	ROMK hit retest
CC1=CC2=NC(=O)/C(=C\c3cc(C)n(-c4ccc(F)cc4)c3C)C(=N)N2O1	x	4	-3	i	-68	x
O=C(NCc1nnc2c3ccccc3c(-c3ccccc3)nn12)c1ccc(Cl)cc1	x	-16	2	i	-14	0.073
CCc1nnc(NS(=O)(=O)c2ccc(NC(=O)c3ccccc3)cc2)s1	-0.71	x	x	i	17	x
Cc1ccc([N+](=O)[O-])cc1NC(=O)C[n+]1ccccc1	-0.099	26	13*	i	47	x
Cc1ccc(/C(=N\O)c2oc3c(C)c4oc(=O)cc(C)c4cc3c2C)cc1	2.9*	-25	-2	x	-209	0.11*
COCCCNC(=O)CC1C(=O)N(Cc2ccccc2)C(C)c2nc3ccccc3n21 (configuration not stated)	-4.4*	6	-4	i	-30	0.089
O=c1c2cc(N3CCOCC3)ccc2[nH]c(=S)n1Cc1cccc(Cl)c1	x	1	-3	i	-152	0.086
S=C(NCc1ccc2c(c1)OCO2)NC1CC1	-19*	-4	3	i	-2	0.089
COc1ccc(CCNC(=O)C(=O)N/N=C/c2cccs2)cc1OC	-0.19	-7	-1	i	-44	x
CCOC(=O)N1CCN(C(=O)C2CCCN(S(=O)(=O)c3cccnc3)C2)CC1 (configuration not stated)	x	9	-2	i	-8	0.078
N#CC(C#N)=C1C=CC=CN1/C(=C\c1ccco1)C(=O)c1ccccc1	-6*	-32	-3	i	-37	0.036*
N#C/C(=C\c1ccc(OCc2cccc(C(=O)O)c2)cc1)C(=O)NCc1ccco1	x	x	x	i	-1	0.039*
COCCn1nnnc1C(c1cc(OC)ccc1OC)N1CCc2ccccc2C1 (configuration not stated)	-2.1*	-2	4	i	21	0.078
OC(CNC1CCCC1)COc1ccc(-c2ccccc2)cc1 (configuration not stated)	-3.4	-20	-3	i	14	x
CN(CCCC(=O)NC1CC(C)(C)NC(C)(C)C1)S(=O)(=O)c1ccc([N+](=O)[O-])cc1	0.47	4	-4	i	-14	x
CC1(C)Cc2nc3sc4c(SCC(=O)NCc5ccco5)ncnc4c3cc2CO1	x	7	-6	i	10	x
COc1ccc(CN(C)C(=O)CCl)cc1	-0.48	7	1	i	-5	x
CSc1nc2ccccc2n1CC(=O)Nc1ccc(C)c(C)c1	-0.13	0	-5	i	8	x
O=C(C1CCN(S(=O)(=O)c2cnc[nH]2)CC1)N(CCc1ccccc1)Cc1ccccc1	-0.93	2	-3	i	7	x
CCN1CCN(C(=O)/C(C#N)=C/c2ccc(OC(F)F)cc2)CC1	-3.6*	0	-2	i	3	0.047*
O=C(O)C1CC=CCC1C(=O)c1ccccc1 (configuration not stated)	3.4*	7	-9	i	20	0.081
COC(=O)c1ccc2c(=O)n(CC3CCCO3)c(SCC(=O)Nc3ccc(OC)cc3OC)nc2c1 (configuration not stated)	x	x	x	i	24	x
Cc1cccc(Nc2nc3c(S(=O)(=O)c4ccccc4)nnn3c3ccccc23)c1	0.01	-3	-4	i	-479	0.082
CC(=O)Cc1nsc(NC(=O)c2ccc(-c3cc(Cl)ccc3Cl)o2)n1	3.8*	-11	5	i	-29	0.089
CC(C)C(=O)NC(c1cccs1)c1cc([N+](=O)[O-])c2cccnc2c1O (configuration not stated)	x	-27	-3	x	-7	x
SMILES	ROMK primary	Arbovirus inh	HMGR II inh	HSV replic up	m-calpain inh	ROMK hit retest
Cc1ccc(C(=O)N/C(=C\c2ccco2)C(=O)NCc2cccnc2)cc1	0.54	5	-1	i	0	x
O=C(NCCc1ccccc1)c1ccc(NCC2CCCO2)c([N+](=O)[O-])c1 (configuration not stated)	0.35	-1	-4	i	23	x
COc1ccc(/C=N/NC(=O)c2cc(C34CC5CC(CC(C5)C3)C4)[nH]n2)cc1OC	x	7	-4	i	-82	x
Cc1nn(-c2ccccc2)c(N2CCCC2)c1/C=N/NC(=O)c1cccc(S(=O)(=O)Nc2ccc(Cl)cc2)c1	x	-14	-2	i	-81	0.087
O=C1CC(c2cccc([N+](=O)[O-])c2)c2ccc3ccccc3c2N1 (configuration not stated)	-1.5	36*	-5	i	22	x
CCOC(=O)Cc1nnc(NC(=O)c2ccccc2OC)s1	-0.23	7	-3	i	-4	x
CCn1c(=O)c(=O)[nH]c2cc(C(=O)NC3CC3)ccc21	0.78	-5	-3	i	5	x

Assay outcomes as filed in PubChem.
